# Results filed as inconclusive are left out. Entries that show only a call come without a potency. Active and inactive are the calls of the source. Calls follow the shape of the full dose curve.
# Experiment: qHTS assay to identify small molecule agonists of the endoplasmic reticulum stress response signaling pathway - cell viability counter screen (AID 1159517); also: nearly all actives have a fitted effect of over 50% in size
# Details: ESRE-bla HeLa viability, CellTiter-Glo luminescence, 5 h; series mostly up to 61 µM
# Excerpt: U.S. Tox21 Program National Center for Advancing Translational Sciences [NCATS] NIH Chemical Genomics Center [NCGC] U.S. Environmental Protection Agency [EPA] National Institutes of Environmental Health Sciences [NIEHS] National Toxicology Program [NTP] U.S. Food and Drug Administration [FDA] Tox21 Assay Overview: Endoplasmic Reticulum (ER) plays an important role in cellular signaling, protein folding/maturation, stress response, lipid biosynthesis, calcium storage and release etc. Under stress conditions, proteins in ER misfold or unfold, and leading to the expression of ER stress responsive genes. ER stress has been associated with a variety of pathophysiological conditions such as cancer, inflammation, neurodegenerative diseases, diabetes, ischemic heart disease etc. To identify the compounds that induce ER stress response, an ER stress reporter cell line, CellSensor ESRE-bla HeLa (Life Technologies, Carlsbad, CA) containing a beta-lactamase reporter gene under control of the Endoplasmic reticulum Stress Response Element (ESRE) was used to screen Tox21 10K compound library. The cytotoxicity of the Tox21 compound library against the ESRE-bla HeLa cell line was tested in parallel by measuring cell viability using the CellTiter-Glo assay in the same wells.
# Tox21 Assay Protocol Summary: ESRE-bla HeLa cells were dispensed at 1,500 cells/6 uL of assay medium per well into black wall/clear-bottom 1536-well plates using a Multidrop Combi (ThermoFisher Scientific, Waltham, MA) dispenser. After the assay plates were incubated at 37 C and 5% CO2 for an overnight, 23 nL of compounds dissolved in DMSO, positive controls or DMSO only was transferred to the assay plate by a Pintool station (Kalypsys, San Diego, CA). The assay plates were incubated at 37 C and 5% CO2 for 5 hr. One uL of LiveBLAzer B/G FRET substrate (Life Technologies) was added using a FRD (Flying Reagent Dispenser, Aurora Discovery, San Diego, CA) and the plates were incubated at room temperature for 2 hr. Fluorescence intensity (405 nm excitation, 460 nm and 530 nm emissions) was measured using an Envision plate reader (PerkinElmer, Shelton, CT). For cytotoxicity, 4 ul/well of CellTiter-Glo reagent was added into the assay plates using an FRD. After 30 min incubation at room temperature, the luminescence intensity was measured using a ViewLux plate reader (PerkinElmer).
# Potency is read from the fitted curve at half-maximal effect.
row,SMILES,Potency
1,ClC1=C(Cl)[C@]2(Cl)[C@@H]3[C@@H]4C[C@@H]([C@H]5O[C@@H]45)[C@@H]3[C@@]1(Cl)C2(Cl)Cl,54.9 µM (active)
2,CCCCCCCCc1ccc(O)cc1,49.3 µM (active)
3,c1ccc(OCC2CO2)cc1 (stereo not given),inactive
4,CC(C)(C)C(O)/C(=C\c1ccc(Cl)cc1Cl)n1cncn1 (stereo not given),inactive
5,C[C@]12CC[C@@H]3c4ccc(OC(=O)N(CCCl)CCCl)cc4CC[C@H]3[C@@H]1CC[C@@H]2O,inactive
6,ClC1=C(Cl)C2(Cl)C3C(Cl)C=CC3C1(Cl)C2(Cl)Cl (stereo not given),55.2 µM (active)
7,CC(C)(C)c1ccc(CSc2cnn(C(C)(C)C)c(=O)c2Cl)cc1,inactive
8,C[C@]12CC[C@H]3[C@@H](CCC4=CC(=O)CC[C@@]43C)[C@@H]1CC[C@@H]2O,inactive
9,CC(=O)/C=C/c1ccc2c(c1)OCO2,inactive
10,CC(C)(O)c1cnn2c(-c3ccc(F)c(-c4c(F)cccc4C#N)c3)cnc2n1,inactive
11,Cc1cc(C(C)(C)c2cc(C)c(O)c(C)c2)cc(C)c1O,59.6 µM (active)
12,O=C(CCCN1CCC2(CC1)C(=O)NCN2c1ccccc1)c1ccc(F)cc1,inactive
13,C1CCC2CCCCC2C1 (stereo not given),inactive
14,COC(=O)N(C(=O)N1CO[C@@]2(C(=O)OC)Cc3cc(Cl)ccc3C2=N1)c1ccc(OC(F)(F)F)cc1,inactive
15,CCCOCC(=Nc1ccc(Cl)cc1C(F)(F)F)n1ccnc1,34.6 µM (active)
16,O=C(CCl)C(Cl)Cl,inactive
17,Oc1ccc2ccc3cccc4ccc1c2c34,inactive
18,CC(=O)[O-].[Tl+],inactive
19,CC(C)OC(=S)S,inactive
20,CCCN(CCC)CCc1c[nH]c2ccccc12,inactive

row,SMILES,Potency
1,C=CCC1=C(C)C(OC(=O)C2C(C=C(C)C)C2(C)C)CC1=O (stereo not given),36.8 µM (active)
2,Oc1c(Cl)c(Cl)cc(Cl)c1Cl,inactive
3,CCCN(CC)CC1COC2(CCC(C(C)(C)C)CC2)O1 (stereo not given),inactive
4,CC(C)Oc1cccc(NC(=O)c2ccccc2C(F)(F)F)c1,inactive
5,CC(=O)C(Cl)(Cl)Cl,inactive
6,CCCCCCCCCC[N+](C)(C)CCCCCCCCCC,54.9 µM (active)
7,ClC1=C(Cl)C2(Cl)C3C(Cl)C(Cl)CC3C1(Cl)C2(Cl)Cl (stereo not given),49 µM (active)
8,O=C(NC(=O)c1c(F)cccc1F)Nc1cc(Cl)c(OC(F)(F)C(F)F)c(Cl)c1,inactive
9,O=C(O)c1cc[c]([Hg][Cl])cc1,inactive
10,Cn1cc(C2=C(c3cn(C4CCN(Cc5ccccn5)CC4)c4ccccc34)C(=O)NC2=O)c2ccccc21,inactive
11,ClC(Cl)=C(c1ccc(Cl)cc1)c1ccc(Cl)cc1,54.9 µM (active)
12,S=C=Nc1cccc2ccccc12,19.3 µM (active)
13,O=C(CBr)c1ccc(O)cc1,inactive
14,Nc1ccc(Sc2ccc(N)cc2)cc1,inactive
15,CSCCCN=C=S,19.5 µM (active)
16,CC[C@H]1C[C@@H]2C[C@H]3c4[nH]c5ccc(OC)cc5c4CCN(C2)[C@@H]13,inactive
17,O=S(=O)(c1ccc(Cl)cc1)c1ccc(Cl)cc1,inactive
18,BrC(Br)Br,inactive
19,COc1cccc2c1C(=O)c1c(O)c3c(c(O)c1C2=O)C[C@@](O)(C(=O)CO)CC3OC1CC(N2CCOC(OC)C2)C(O)C(C)O1 (stereo not given in full),0.952 µM (active)
20,CC(C)OS(C)(=O)=O,inactive

# From PubChem BioAssay (Tox21)
